# GLP-1R agonist = agonists of human GLP-1 receptor; HEK293 GLP-1R CRE-luciferase, luminescence, 4-6 h; cells express a hypersensitive GLP-1R form; Potency, µM (titrated, usually from 45.6 µM), for the others: top-dose activation, actives largely listed as activators; AID 624172; 380,000 tested, 0.007% active; note: % of control where 0% means no effect
# Target sequence (P43220 whole entry, looked up): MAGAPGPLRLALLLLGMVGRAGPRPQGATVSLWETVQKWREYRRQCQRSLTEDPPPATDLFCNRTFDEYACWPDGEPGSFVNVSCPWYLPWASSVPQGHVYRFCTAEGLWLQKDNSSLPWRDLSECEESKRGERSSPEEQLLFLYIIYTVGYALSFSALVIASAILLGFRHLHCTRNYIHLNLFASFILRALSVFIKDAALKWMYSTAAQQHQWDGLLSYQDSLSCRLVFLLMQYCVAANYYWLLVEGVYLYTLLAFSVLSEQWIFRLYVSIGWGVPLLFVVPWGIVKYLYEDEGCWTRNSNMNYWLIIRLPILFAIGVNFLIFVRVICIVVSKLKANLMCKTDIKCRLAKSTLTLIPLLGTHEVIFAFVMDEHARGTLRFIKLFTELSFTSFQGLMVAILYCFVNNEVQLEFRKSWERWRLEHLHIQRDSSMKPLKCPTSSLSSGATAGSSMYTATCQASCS
# Integrin act MD = integrin-mediated muscular dystrophy alleviation activation. alpha7betagal myoblasts, beta-gal FDG fluorescence, 48 h. Potency, µM (doses to about 38.3 µM), for inactives: top-dose activation, hits mostly activators. 350,000 tested, 0.064% active. AID 624291;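 note: 100% = response of the positive control SU9516; nearly all actives have a fitted effect of over 60% in size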
#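 alpha7betagal+/- myoblasts (passage 13, 250/well) treated 48 h at 37C with compounds at 1:260 dilution of DMSO stock. Lysed, then beta-galactosidase activity read as FDG fluorescence (ex 480/em 540) after 30 min, with pre-read for autofluorescence.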
# GLP1R cytotox = cytotoxicity counter-screen for GLP-1 receptor inverse agonists; AID 624418; Potency, µM (top dose mostly 38.3 µM), without a hit: top-dose activity change, negative = inhibition, actives largely listed as inhibitors; 410,000 tested, 0.13% active; HEK293 cAMP-luciferase reporter cells, luminescence, 24 h;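 note: loss of luciferase light is scored as toxicity; % is set by controls: 0 for no effect and ±100 for the full control effect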
#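 Luminescence readout: signal drop marks cytotoxicity. Plated cells grew 12 h at 37 °C, 5% CO2, received 23 nL compound for 24 h, then got luciferase reagent, read after 12 min at RT.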
# BRCA1 expr up = increases BRCA1 expression | MCF7-BRCA1-FFLuc reporter, luminescence, 48 h; response scale: scaled: vehicle 0%, 10 µM genistein 100% | Potency, µM (series often up to 46.1 µM), for inactives: top-dose activation, most hits filed as activators | 380,000 tested, 1.1% active; note: nearly all actives have a fitted effect of over 80% in size
#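 Cells: MCF7-BRCA1-FFLuc, 2000/well. Exposure: 48 h, 37 °C, 5% CO2. Read: luminescence, 15 min post-substrate. Controls: genistein 10 microM (maximal activation), DMSO (neutral).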
# GLP1R inv ag = acts as inverse agonist at human GLP-1 receptor. Potency, µM (top dose mostly 38.3 µM), for inactives: top-dose activity change, negative = inhibition, actives largely listed as inhibitors. 410,000 tested, 1.6% active. AID 624417. P43220. HEK293 GLP-1R CRE-luciferase, luminescence, 24 h; GLP-1R form is constitutively active; note: % is set by controls: 0 for no effect and ±100 for the full control effect; nearly all actives have a fitted effect of over 55% in size
#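 Seeding at 200 cells/uL, 12 h culture, 24 hr compound treatment, then luciferase reagent and a luminescence read; cells are HEK293 stably expressing a constitutively active GLP-1R plus cAMP-responsive luciferase.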
# * hit, by the source's call; ? = inconclusive; . = no result given; [ ] = remark or other dose. In the library only some 2.7% were active in any assay of this set; here they are far more common. Calls come from the whole dose curve; as a rule, active = well fitted curve in the direction sought with a large enough effect; inconclusive = small, poorly fitted or top-dose-only effect, or another doubt; inactive = no such curve, though single readings can be large; an effect the other way counts as inactive or inconclusive. Potency is the fitted concentration of half-maximal effect.
SMILES,GLP-1R agonist,Integrin act MD,GLP1R cytotox,BRCA1 expr up,GLP1R inv ag
CSc1ccc(C2c3c(oc4cc(C)cc(C)c4c3=O)C(=O)N2CCO)cc1 (stereo not given),.,.,-6%,.,?
Cc1ccc(NC(=O)Cn2nnc3ccccc32)cc1,14%,12%,-3%,8.9µM*,-17%
Oc1ccccc1-c1nnc(COc2ccc(Cl)cc2Cl)o1,-5%,23%,1%,13µM*,16%
CC1(c2ccccc2)NC(=O)N(CC(=O)Nc2ccc3c(c2)CCC3)C1=O (stereo not given),3%,-6%,-13%,5%,10µM*
COc1ccc(C(=O)N/N=C/c2ccc(OC)c(CN3CCCc4ccccc43)c2)cc1,0%,-19%,6%,-84%,10µM*
Cc1cc(N2CCN(Cc3nc(-c4ccc(Cl)cc4)oc3C)CC2)cc(C)n1,8%,?,?,-82%,1µM*
S=C(Nc1ccccn1)c1ccccn1,-17%,-47%,1µM*,7.1µM*,0.89µM*
Cc1ccc(S(=O)(=O)NCc2ccc(C(=O)N3CCN(c4ccccn4)CC3)cc2)cc1,-6%,-2%,-24%,-5%,13µM*
O=[N+]([O-])c1cc(/C=N/O)ccc1Oc1ccccc1Cl,?,-2%,-25%,7.1µM*,?
COC(=O)N/N=C/c1cccs1,8%,?,-11%,8%,1%
COc1ccc(CNC(=O)c2ccc3c(c2)N(Cc2cccc(Cl)c2)C(=O)c2ccccc2S3)c(OC)c1,.,.,-13%,.,-16%
CCN(CC)CCNC(=O)CCc1c(C)nc2c(c(C)nn2-c2ccc(C)c(C)c2)c1C,0%,-79%,?,-58%,4µM*
COc1ccc(-c2[nH]ncc2/C=C(/C#N)C(=O)NC2CCCCC2)cc1,9%,-15%,-25%,-59%,?
CCC12CN3CC(C)(CN(C1)C3c1c[nH]c3ccc(OC)cc13)C2=O (stereo not given),.,.,-2%,.,3%
CCCOc1ccc(-c2nnc(N)s2)cc1,8%,-1%,-10%,4.5µM*,39%
CCc1ccc(C(=O)NC2=NC(c3ccccc3F)CC(=O)N2)cc1 (stereo not given),.,.,0%,.,0%
Cc1ccc(C)c(NC(=S)c2ccc3ccccc3n2)c1,4%,3%,2.8µM*,64%,5.6µM*
NC(=O)[C@H]1CC2(CC(c3cccc(NC(=O)COc4ccc(Cl)cc4)c3)=NO2)CN1C(=O)CC(c1ccccc1)c1ccccc1 (stereo not given in full),-4%,-21%,2%,-66%,10µM*
Cc1ccc(/C=C/C(=O)c2cc(Br)ccc2OC(=O)c2ccco2)cc1,-10%,-24%,-28%,-30%,?
N#CC1(Cc2ccc(Cl)cc2)c2ccccc2C=CN1C(=O)c1ccccc1 (stereo not given),-8%,-9%,15%,-56%,7.9µM*
COc1ccc(C2c3[nH]c4ccccc4c3C[C@H]3C(=O)N(C4CCN(Cc5ccccc5)CC4)CC(=O)N23)cc1OC (stereo not given in full),-5%,-34%,-16%,-14%,13µM*
O=C(c1nnsc1S(=O)(=O)c1ccc(Cl)cc1)N1CCOCC1,-3%,-69%,-7%[7.66 µM],-93%,?
O=C(NCCCCNC(=O)c1ccc(F)cc1)c1ccc(F)cc1,1%,8%,6%,-17%,5%
O=C(Nc1cccc(Cl)c1)Nc1cc(S(=O)(=O)N2CCCCC2)ccc1Cl,2%,-64%,-30%,-65%,2.8µM*
CCOC(=O)c1ccc(N2C(=O)[C@@H](c3ccccc3)[C@H]2c2ccccc2)cc1,-2%,0%,5%,-13%,5µM*
SMILES,GLP-1R agonist,Integrin act MD,GLP1R cytotox,BRCA1 expr up,GLP1R inv ag
COCCNC(=S)N/N=C(\C)c1ccc(Cl)c(Cl)c1Cl,21%,7%,3.5µM*,6%,?
O=C1CC(c2ccccc2)=Nc2ccccc2N1,13%,?,-7%,6%,6%
Cc1c(C)c2c(c(C)c1OC(=O)CCC(=O)OCCO)CC[C@](C)(CCC[C@H](C)CCC[C@H](C)CCCC(C)C)O2,3%,.,.,.,.
CCOc1ccc(CNC(=O)c2ccc3nc(Cc4ccc(OC)cc4)oc3c2)cc1OC,.,.,-7%,-25%,-49%
CCOc1ccc(C2C(=O)N(C3CCCCCC3)CC(=O)N2CCc2ccc(OC)c(OC)c2)cc1OC (stereo not given),.,.,16%,.,9%
COc1ccc(NC(=O)CC2C(=O)N(C)C(=S)N2CCc2ccc(F)cc2)cc1 (stereo not given),5%,-24%,-21%,-62%,11µM*
Cc1ccc(-n2nc(C)c3c(C(=O)NCCc4ccc(S(N)(=O)=O)cc4)cc(C)nc32)cc1,.,.,-26%,.,-19%
O=C(c1ccco1)N1CCC(c2nc3c(nnn3Cc3ccccc3Cl)c(=O)[nH]2)CC1,15%,18%,-15%,-21%,49%
CCn1c(=O)c(C(=O)Nc2ccc(C(C)=O)cc2)nc2ccccc21,0%,.,6%,13%,6%
COc1ccc(NC(=O)c2cccs2)c([N+](=O)[O-])c1,-18%,18%,1%,5.6µM*,33%
CCc1cc(/C=C/c2ccnc3ccccc23)ccc1N(C)C,.,.,.,-23%,.
Cc1cc(C)c(CSc2nnc(C)n3c2cc2occc23)c(C)c1,.,.,0%,.,?
COc1ccc(F)c(CN2CCC(CO)(Cc3cccc(C(F)(F)F)c3)CC2)c1,11%,-31%,-3%,-47%,?
CCc1cc(=O)[nH]c(SCc2nc(-c3ccc(C(F)(F)F)cc3)no2)n1,.,.,0%,.,4%
Cc1ccc(NC(=O)CNC(=O)c2ccco2)cc1,2%,2%,-1%,11µM*,14%
CCOC(=O)C1C(=O)C=C(c2ccc(C)cc2)CC1c1ccc([N+](=O)[O-])cc1 (stereo not given),-12%,-11%,17%,-44%,10µM*
CN(C(=O)CSc1ccc2c(c1)OCCO2)c1ccccc1,7%,-9%,7%,10µM*,-8%
Cn1nc(-c2ccncc2)nc2c(=O)n(C)c(=O)nc1-2,.,.,.,-28%,.
C=C[C@@H]1c2ccccc2N(S(=O)(=O)c2ccc(C)cc2)[C@H](c2ccccc2)C1(C#N)C#N,-1%,-19%,-9%,-27%,3.5µM*
CCOC(=O)c1c(S(=O)(=O)NCC(=O)Nc2ccc(C)c(N(C)C)c2)c(C)n(C)c1C,.,.,0%,.,10%
COc1ccc2c(C)cc(SCC(=O)NC3CCCC3)nc2c1,14%,-25%,-1%,-31%,11µM*
CCOc1ccc(NC(=O)c2nc(S(=O)(=O)Cc3ccc(F)cc3)ncc2Cl)cc1,.,.,.,-65%,.
CN(C)CCOCCOc1ccc(Cl)cc1C(C)(C)C,0%,-74%,?,-49%,5.6µM*
